Assay outcomes deposited in PubChem by National Center for Advancing Translational Sciences (NCATS).
Shown is part of a subset that was picked to be rich in hits.
LmPK inhibitor – qHTS Assay for Inhibitors of Leishmania Mexicana Pyruvate Kinase (LmPK). actives 0.37% (n = 290,000). purified LmPK, Kinase-Glo ATP luminescence, 1 h. Potency, µM (series often up to 57.5 µM), for inactives: at the top dose activity change, negative = inhibition, most hits filed as inhibitors. AID 1721, 2009. Q27686; note: potency is the fitted concentration of half-maximal effect; % is set by controls: 0 for no effect and ±100 for the full control effect
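ATP generated from ADP (0.1 mM) and PEP (0.5 mM) by 0.1 nM LmPK over 1 h at room temperature (pH 7.2 imidazole buffer) was detected by coupled luciferase luminescence. Values were normalized to uninhibited and no-enzyme wells.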
Shiga inhibitor – A qHTS for Small Molecule Inhibitors of Shiga Toxin; Vero cells, Shiga toxin protein synthesis inhibition reporter; inhibition, % at 38.7 µM; actives 9.2% (n = 290,000); in the data active = inhibition mostly above about 28%, no sharp cut-off; inactive = mostly below about 43%; note: 0% is about no effect
RE007 growth inh – qHTS Assay for Inhibitors of the HIV-1 protein Vpr; Potency, µM (doses to about 92.2 µM), without a hit: at the highest dose activity change, negative = less growth, hits mostly inhibitors; S. pombe RE007 Vpr strain, BacTiter-Glo ATP luminescence, 24 h; AID 651644, 2012; actives 0.21% (n = 360,000); active = well fitted falling curve with a large enough effect; inconclusive = small, poorly fitted or top-dose-only effect; inactive = no such curve, though single readings can be large or run the other way; note: potency is the fitted concentration of half-maximal effect; % is set by controls: 0 for no effect and ±100 for the full control effect; nearly all actives have a fitted effect of over 50% in size
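Fission yeast RE007 carrying one integrated HIV-1 vpr copy, seeded at OD 0.01 in PMG+AL medium with 23 nL pinned compound. Grown 24 h at 30 degrees; viability read by BacTiter-Glo luminescence after 5 min.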
FBPA Giardia inh – qHTS Assay for Inhibitors of Fructose-1,6-bisphosphate Aldolase from Giardia Lamblia. A8B2U2. purified Giardia FBPA. Potency, µM (highest dose often 59.6 µM), for inactives: at the top dose activity, negative = inhibition, actives largely listed as inhibitors. actives 0.71% (n = 290,000); note: potency is the fitted concentration of half-maximal effect; % is set by controls: 0 for no effect and ±100 for the full control effect; nearly all actives have a fitted effect of over 55% in size
Target sequence (A8B2U2 whole entry, looked up): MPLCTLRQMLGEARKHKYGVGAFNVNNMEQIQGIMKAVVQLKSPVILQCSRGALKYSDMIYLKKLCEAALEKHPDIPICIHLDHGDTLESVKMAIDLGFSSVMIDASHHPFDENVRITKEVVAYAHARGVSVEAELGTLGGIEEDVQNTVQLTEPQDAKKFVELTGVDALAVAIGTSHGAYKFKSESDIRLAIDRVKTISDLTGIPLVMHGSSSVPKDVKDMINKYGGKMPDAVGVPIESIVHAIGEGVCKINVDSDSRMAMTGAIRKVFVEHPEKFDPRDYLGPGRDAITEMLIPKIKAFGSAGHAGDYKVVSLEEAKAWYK
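Giardia FBPA (40 nM reagent) was preincubated 10 min at RT with compound (up to 57.5 uM final), then substrate plus GAPDH/TPI/NAD/arsenate coupling system with diaphorase/resazurin was added; resorufin fluorescence (525/598 nm) was read after 20 min.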
CHX counter – Cycloheximide Counterscreen for Small Molecule Inhibitors of Shiga Toxin; actives 12% (n = 300,000); AID 2314, 2010; cell reporter, cycloheximide protein synthesis inhibition counterscreen; max response, %; in the data active = max response mostly above about 13%, no sharp cut-off; inactive = mostly below about 14%; note: read at 38.3 µM for the half of the compounds with a filed dose; 0% is about no effect
TbPYK inhibitor – qHTS of Trypanosoma Brucei Inhibitors. pyruvate kinase (Trypanosoma brucei), Q57TT1. TbPYK enzyme, Kinase-Glo Plus ATP luminescence, 45 min. Potency, µM (highest dose often 76.8 µM), without a hit: at the highest dose activity, negative = inhibition, actives largely listed as inhibitors. actives 0.12% (n = 410,000); note: potency is the fitted concentration of half-maximal effect; % is set by controls: 0 for no effect and ±100 for the full control effect; nearly all actives have a fitted effect of over 50% in size
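Glycolytic pyruvate kinase of T. brucei was incubated with substrate, test compound and 130 uM ADP for 45 minutes at room temperature. Luminescent Kinase-Glo Plus signal was measured after 10 minutes.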
Starred values were filed as active, the others as inactive; ? = inconclusive; . = not tested or not shown; [ ] = remark or other dose. Unless noted, calls come from the whole dose curve; as a rule, active = well fitted curve in the direction sought with a large enough effect; inconclusive = small, poorly fitted or top-dose-only effect, or another doubt; inactive = no such curve, though single readings can be large; an effect the other way counts as inactive or inconclusive.

SMILES | LmPK inhibitor | Shiga inhibitor | RE007 growth inh | FBPA Giardia inh | CHX counter | TbPYK inhibitor
CCCSC1=NN2CCCC(=O)N=C2S1 | -6% | 93* | 0% | 5% | 27* | -4%
Cc1cc(C)n2nc(C(=O)Nc3ccc4c(c3)CCC4)nc2n1 | -2% | 104* | -9% | -8% | 34* | -6%
O=C(COC(=O)c1ccccc1O)NNC(=O)c1ccc(Br)cc1 | . | . | -10% | . | . | -2%
CCN(CC)CCn1c(NC(=O)c2ccc(C)cc2)nc2ccccc21 | 4% | . | 3% | 14% | 44* | -6%
Cc1nc2c(-c3ccc(Cl)cc3)cnn2c2c1CCC2 | 4% | 68* | 3% | -4% | 35* | -12%
O=C(Oc1ccc(/C=N/NC(=O)c2ccccc2O)cc1)c1ccccc1 | 4% | 25 | -7% | -9% | 16* | -1%
COc1ccc2nc(NC(=O)CN(C)S(=O)(=O)c3cccs3)sc2c1 | -2% | 58* | -13% | -3% | 23* | 2%
COc1cccc(-c2ccnc3c(-c4ccccc4)c(C)nn23)c1 | . | . | . | . | . | -7%
CN(CC(=O)Nc1ccccc1Cl)C(=O)CN1C(=O)C2CC=CCC2C1=O (centres undefined) | . | . | -4% | . | . | 0%
C/C(=N\OC(=O)c1ccc(C)cc1)c1sc(C)nc1C | ? | 33 | 30% | 2% | 32* | -5%
Cc1ccccc1C(=O)Nc1nnc(S(=O)(=O)N2CCCc3ccccc32)s1 | . | . | . | . | . | 2%
CCOC(=O)c1c[nH]n(-c2ccc(C)cc2)c1=O | 7% | 48* | 2% | ? | 21* | -21%
Cc1ncsc1C(=O)Nc1nc2c(s1)CCCC2 | ? | 106* | ? | -1% | 62* | ?
Cc1ccc2[nH]c(C(=O)Nc3ccc(F)cc3)cc2c1 | 2% | . | 0% | -2% | 22* | -17%
O=c1[nH]c2ccccc2nc1/C=C/c1ccc(Cl)cc1 | -2% | 69* | -8% | 5% | 37* | -24%
O=C(Nc1ccc(F)c(Cl)c1)c1ccccc1NC(=O)C1CCCCC1C(=O)O (centres undefined) | . | . | -12% | . | . | 4%
CC(Cc1cccs1)NC(=O)Nc1ccc(Cl)cc1 (centres undefined) | 4% | 88* | 7% | -6% | 29* | 0%
O=C(CSc1nnc(NC(=O)c2ccccc2F)s1)NCc1ccc(F)cc1 | 1% | 107* | -2% | -22% | 41* | 2%
COc1cccc(/C=C2/C(=O)NN(c3ccc(C)c(C)c3)C2=O)c1 | 6% | 19 | -4% | -18% | 8.5* | 5%
O=c1[nH]c(/C=C/c2ccc(Br)cc2)nc2ccccc12 | 2% | 85* | 2% | 3% | 45* | -23%
CCCCCN=C(C)c1c(O)c2ccccc2oc1=O | 2% | 65* | -12% | -2% | 42* | -8%
CN(C)/C=N/NC(=O)c1ccc(Cl)cc1 | 1% | 11 | 3% | 1% | 2 | 2%
O=C(Nc1ccc2nsnc2c1)NC1CCCCC1 | -2% | 72 | 49% | ? | 50* | -15%
COCC1CCN(C(=O)c2cc(COc3ccc(OC)c4ccccc34)on2)C1 (centres undefined) | . | . | -13% | . | . | -3%
CN1CCC(C2(O)c3ccccc3CCc3ccccc32)CC1 | -1% | 58* | 5% | -9% | 34* | 10%
SMILES | LmPK inhibitor | Shiga inhibitor | RE007 growth inh | FBPA Giardia inh | CHX counter | TbPYK inhibitor
CC(=O)Nc1ccc2[nH]ccc2c1 | 4% | 11 | -3% | -6% | -6 | 5%
Cc1occc1C(=O)Nc1nnc(-c2cccs2)s1 | -8% | 107* | -8% | 6% | 34* | -9%
O=C(CSc1nnc(NC(=O)c2ccccc2F)s1)Nc1ccccc1F | -11% | 70* | 2% | 3% | 35* | 3%
Cc1[nH]c2ccccc2c1-c1nc2ccccc2[nH]1 | 4% | 56* | 5% | -2% | 48* | 4%
COc1ccc(/[N+]([O-])=C/c2ccoc2)cc1 | . | . | -5% | . | . | -22%
Clc1ccccc1Cn1c(/C=C/c2ccco2)nc2ccccc21 | -6% | 132* | 32% | -9% | 90* | -18%
COc1ccc(C(=O)NCc2nnc(SCC(=O)Nc3nc4ccccc4s3)o2)cc1 | 0% | 12 | 8% | 3% | -3 | -8%
Cc1cccc(NC(=O)C(c2ccccc2)N2Cc3ccccc3C2=O)c1C (centres undefined) | . | . | . | . | . | -1%
Cc1ccc(/C=C/C(=O)N2CCCN(C(=O)/C=C/c3ccc(C)cc3)CC2)cc1 | 1% | 34 | 8% | 0% | 16* | 3%
O=C(O)c1ccc2c(c1)SC1=NS(=O)(=O)CCN12 | 3% | 7 | 6% | 8% | -1 | 0%
CC(NC(=O)C1CCN(S(=O)(=O)c2cc([N+](=O)[O-])ccc2Cl)CC1)c1ccccc1 (centres undefined) | 1% | -8 | 3% | 2% | -2 | -18%
Cc1ccc(C(=O)Nc2cccc(C(=O)NC3CCCCC3)c2)cc1 | . | . | -13% | . | . | -2%
COc1ccccc1C1CCN(c2ccc(CO)cc2[N+](=O)[O-])CC1 | 0% | 18 | ? | -4% | 14* | 3%
C=CCNC(=O)/C(=C/c1cccc([N+](=O)[O-])c1)NC(=O)c1ccco1 | 1% | -4 | 11% | 5% | -3 | 1%
O=C(NC(=O)c1c(F)cccc1F)Nc1ccc(Cl)cc1 | . | . | . | 1% | . | .
Cc1cccc(C)c1NC(=O)CSc1nnc(C2CCCCC2)o1 | -10% | -10 | 4% | -3% | -1 | -4%
Cc1ccc(C)c2sc(NC(=O)c3ccc(N4C(=O)CCC4=O)cc3)nc12 | 1% | -11 | 3% | 1% | -2 | 7%
CCC(=O)Nc1ccc(NC(=S)NC(=O)/C=C/c2ccccc2)cc1 | 2% | -7 | -1% | 2% | 5 | -5%
Cc1ccc(-n2ncc3c(SCc4ccccc4)ncnc32)cc1 | -5% | 20 | 21% | 2% | 20* | -12%
COc1cccc(C(=O)COc2ccc(NC(=O)c3cccs3)cc2)c1 | -1% | 20 | 13% | . | 19* | 0%
CCOC(=O)c1ccc(NC(=O)CSCCC(=O)O)cc1 | 3% | 18 | 7% | 13% | 3 | 8%
S=C(NCCC1=CCCCC1)NCc1ccco1 | 1% | 47* | 0% | -5% | 23* | 1%
O=C(NCCCCCCOC1=NS(=O)(=O)c2ccccc21)C(=O)Nc1ccccc1 | 7%[11.5 µM] | 47 | 0% | 4% | 25 | 6%
CCN(C(=O)c1cn(-c2cccc(OC)c2)c(=O)c2ccccc12)c1ccccc1C | . | . | . | . | . | -2%
CCN1C(C)=C(C(=O)OC(C)C)C(c2ccccc2Cl)C(C(=O)O)=C1C(=O)O (centres undefined) | . | -10 | . | 0% | -7 | .
CC(C)Nc1ccc(-c2nc(-c3ccccn3)no2)cc1[N+](=O)[O-] | . | . | . | . | . | -5%
CCc1ccc(NC(=O)CSc2nnnn2C)cc1 | -2% | 78* | 12% | 11% | 56* | -13%
